Measured values as given in the supplement of paper PMC10849652.
Targets with a hit are over-represented here; the source holds about 7,900 in all. About 0.6% of all pairs of compound and target were hits. A number with no mark means an inactive call.

Experiments:
Experiment in all cases: log2 fold change, soluble protein after heating vs DMSO (PISA); higher = thermal stabilisation; K562 cells, 10 uM, 30 min; active = over 0.2 and 3.5 SD of the protein, either way, in both replicates (recomputed)
[1] = compound: CS(=O)(=O)c1ccc(-c2cnc(N)c(C(=O)Nc3ccccc3)n2)cc1
Procedure, shortened: (§1)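 K562 cells at 2×10^6 cells/mL were treated with 10 μM compound for 30 min. Aliquots were heated for 3 min across 48°C-58°C, pooled, and extracted in PBS with 0.5% NP-40 at 4°C; soluble protein was the supernatant after 21,000xg for 90 min. Soluble protein was quantified by TMTpro 16plex LC-MS/MS with channel sums equalised, and reported as log2 fold change in thermal stability against DMSO controls, with values from duplicates.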

crizotinib = compound: C[C@@H](Oc1cc(-c2cnn(C3CCNCC3)c2)cnc1N)c1c(Cl)ccc(F)c1Cl [crizotinib]
Procedure, shortened: as §1

[2] = compound: C[C@@H]1COCCN1C2=NC(=NC(=C2)C3(CC3)S(=O)(=O)C)C4=C5C=CNC5=CC=C4
Procedure, shortened: as §1

[3] = compound: C[C@H](C1=CC=C(C=C1)C(=O)NC2=C3C=CNC3=NC=C2)N
Procedure, shortened: as §1

duvelisib = compound: C[C@H](Nc1ncnc2nc[nH]c12)c1cc2cccc(Cl)c2c(=O)n1-c1ccccc1 [duvelisib]
Procedure, shortened: as §1

tozasertib = compound: Cc1cc(Nc2cc(N3CCN(C)CC3)nc(Sc3ccc(NC(=O)C4CC4)cc3)n2)n[nH]1 [tozasertib]
Procedure, shortened: as §1

[4] = compound: Cc1cc(SCc2sc(-c3ccc(C(F)(F)F)cc3)nc2C)ccc1OCC(=O)O
Procedure, shortened: as §1

doramapimod = compound: Cc1ccc(-n2nc(C(C)(C)C)cc2NC(=O)Nc2ccc(OCCN3CCOCC3)c3ccccc23)cc1 [doramapimod]
Procedure, shortened: as §1

ispinesib = compound: Cc1ccc(C(=O)N(CCCN)[C@@H](c2nc3cc(Cl)ccc3c(=O)n2Cc2ccccc2)C(C)C)cc1 [ispinesib]
Procedure, shortened: as §1

gandotinib = compound: Cc1cc(Nc2cc(CN3CCOCC3)c3nc(C)c(Cc4ccc(Cl)cc4F)n3n2)n[nH]1 [gandotinib]
Procedure, shortened: as §1

Chain of UniProt Q96NT5 (Q96NT5 whole entry, looked up): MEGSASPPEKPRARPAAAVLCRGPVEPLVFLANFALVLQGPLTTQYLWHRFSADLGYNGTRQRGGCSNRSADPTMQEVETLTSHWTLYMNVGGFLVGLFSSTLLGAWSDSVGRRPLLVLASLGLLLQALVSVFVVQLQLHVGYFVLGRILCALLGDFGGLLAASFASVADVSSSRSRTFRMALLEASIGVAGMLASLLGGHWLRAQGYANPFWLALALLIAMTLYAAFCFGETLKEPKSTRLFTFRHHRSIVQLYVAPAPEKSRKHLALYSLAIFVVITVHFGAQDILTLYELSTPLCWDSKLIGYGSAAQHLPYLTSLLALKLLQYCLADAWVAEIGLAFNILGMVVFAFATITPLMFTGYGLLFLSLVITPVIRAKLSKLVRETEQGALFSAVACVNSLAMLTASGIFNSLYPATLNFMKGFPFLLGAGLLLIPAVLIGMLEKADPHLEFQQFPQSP
Chain of UniProt Q9Y5J6 (Q9Y5J6 whole entry, looked up): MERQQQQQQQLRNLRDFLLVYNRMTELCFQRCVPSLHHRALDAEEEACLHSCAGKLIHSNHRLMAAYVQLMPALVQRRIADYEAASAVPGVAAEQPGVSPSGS
Chain of UniProt Q8N357 (Q8N357 whole entry, looked up): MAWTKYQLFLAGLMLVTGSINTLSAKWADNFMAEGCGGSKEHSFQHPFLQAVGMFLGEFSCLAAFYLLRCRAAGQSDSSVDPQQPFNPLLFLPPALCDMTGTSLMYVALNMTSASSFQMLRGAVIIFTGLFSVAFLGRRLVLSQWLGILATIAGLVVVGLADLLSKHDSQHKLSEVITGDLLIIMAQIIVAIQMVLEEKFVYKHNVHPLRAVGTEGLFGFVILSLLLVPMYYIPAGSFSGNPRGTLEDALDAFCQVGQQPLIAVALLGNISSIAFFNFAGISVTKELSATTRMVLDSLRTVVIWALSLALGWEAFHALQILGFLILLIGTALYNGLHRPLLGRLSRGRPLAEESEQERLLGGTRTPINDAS
Chain of UniProt Q9C0B7 (Q9C0B7 whole entry, looked up): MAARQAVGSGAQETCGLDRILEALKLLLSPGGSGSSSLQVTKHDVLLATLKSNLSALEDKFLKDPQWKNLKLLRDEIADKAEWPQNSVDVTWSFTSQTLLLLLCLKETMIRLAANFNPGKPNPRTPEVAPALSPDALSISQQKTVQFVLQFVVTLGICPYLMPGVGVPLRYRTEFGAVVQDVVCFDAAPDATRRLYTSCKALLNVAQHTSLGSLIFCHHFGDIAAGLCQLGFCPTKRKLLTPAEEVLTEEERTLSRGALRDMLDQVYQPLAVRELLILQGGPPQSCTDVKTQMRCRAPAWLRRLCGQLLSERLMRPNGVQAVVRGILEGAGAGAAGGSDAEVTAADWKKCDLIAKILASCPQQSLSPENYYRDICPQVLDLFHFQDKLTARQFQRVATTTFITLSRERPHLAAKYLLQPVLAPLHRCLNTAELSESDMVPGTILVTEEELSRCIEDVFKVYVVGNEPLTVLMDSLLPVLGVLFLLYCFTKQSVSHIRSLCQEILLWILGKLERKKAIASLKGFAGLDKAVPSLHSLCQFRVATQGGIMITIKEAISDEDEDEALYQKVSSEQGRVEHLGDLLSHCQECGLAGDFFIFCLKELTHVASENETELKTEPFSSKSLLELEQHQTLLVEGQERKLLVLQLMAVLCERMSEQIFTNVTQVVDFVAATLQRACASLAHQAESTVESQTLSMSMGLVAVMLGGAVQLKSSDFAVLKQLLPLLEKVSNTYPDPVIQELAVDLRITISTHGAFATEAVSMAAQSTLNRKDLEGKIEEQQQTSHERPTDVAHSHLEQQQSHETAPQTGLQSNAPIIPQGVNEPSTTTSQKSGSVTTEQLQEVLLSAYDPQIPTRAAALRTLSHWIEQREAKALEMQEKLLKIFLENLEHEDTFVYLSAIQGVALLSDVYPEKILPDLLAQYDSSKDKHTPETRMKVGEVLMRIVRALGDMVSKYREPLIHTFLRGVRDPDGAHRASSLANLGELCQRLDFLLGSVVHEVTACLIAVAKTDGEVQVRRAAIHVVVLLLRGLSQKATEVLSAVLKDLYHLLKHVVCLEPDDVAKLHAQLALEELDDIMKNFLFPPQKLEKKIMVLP
Chain of UniProt O95359 (O95359 whole entry, looked up): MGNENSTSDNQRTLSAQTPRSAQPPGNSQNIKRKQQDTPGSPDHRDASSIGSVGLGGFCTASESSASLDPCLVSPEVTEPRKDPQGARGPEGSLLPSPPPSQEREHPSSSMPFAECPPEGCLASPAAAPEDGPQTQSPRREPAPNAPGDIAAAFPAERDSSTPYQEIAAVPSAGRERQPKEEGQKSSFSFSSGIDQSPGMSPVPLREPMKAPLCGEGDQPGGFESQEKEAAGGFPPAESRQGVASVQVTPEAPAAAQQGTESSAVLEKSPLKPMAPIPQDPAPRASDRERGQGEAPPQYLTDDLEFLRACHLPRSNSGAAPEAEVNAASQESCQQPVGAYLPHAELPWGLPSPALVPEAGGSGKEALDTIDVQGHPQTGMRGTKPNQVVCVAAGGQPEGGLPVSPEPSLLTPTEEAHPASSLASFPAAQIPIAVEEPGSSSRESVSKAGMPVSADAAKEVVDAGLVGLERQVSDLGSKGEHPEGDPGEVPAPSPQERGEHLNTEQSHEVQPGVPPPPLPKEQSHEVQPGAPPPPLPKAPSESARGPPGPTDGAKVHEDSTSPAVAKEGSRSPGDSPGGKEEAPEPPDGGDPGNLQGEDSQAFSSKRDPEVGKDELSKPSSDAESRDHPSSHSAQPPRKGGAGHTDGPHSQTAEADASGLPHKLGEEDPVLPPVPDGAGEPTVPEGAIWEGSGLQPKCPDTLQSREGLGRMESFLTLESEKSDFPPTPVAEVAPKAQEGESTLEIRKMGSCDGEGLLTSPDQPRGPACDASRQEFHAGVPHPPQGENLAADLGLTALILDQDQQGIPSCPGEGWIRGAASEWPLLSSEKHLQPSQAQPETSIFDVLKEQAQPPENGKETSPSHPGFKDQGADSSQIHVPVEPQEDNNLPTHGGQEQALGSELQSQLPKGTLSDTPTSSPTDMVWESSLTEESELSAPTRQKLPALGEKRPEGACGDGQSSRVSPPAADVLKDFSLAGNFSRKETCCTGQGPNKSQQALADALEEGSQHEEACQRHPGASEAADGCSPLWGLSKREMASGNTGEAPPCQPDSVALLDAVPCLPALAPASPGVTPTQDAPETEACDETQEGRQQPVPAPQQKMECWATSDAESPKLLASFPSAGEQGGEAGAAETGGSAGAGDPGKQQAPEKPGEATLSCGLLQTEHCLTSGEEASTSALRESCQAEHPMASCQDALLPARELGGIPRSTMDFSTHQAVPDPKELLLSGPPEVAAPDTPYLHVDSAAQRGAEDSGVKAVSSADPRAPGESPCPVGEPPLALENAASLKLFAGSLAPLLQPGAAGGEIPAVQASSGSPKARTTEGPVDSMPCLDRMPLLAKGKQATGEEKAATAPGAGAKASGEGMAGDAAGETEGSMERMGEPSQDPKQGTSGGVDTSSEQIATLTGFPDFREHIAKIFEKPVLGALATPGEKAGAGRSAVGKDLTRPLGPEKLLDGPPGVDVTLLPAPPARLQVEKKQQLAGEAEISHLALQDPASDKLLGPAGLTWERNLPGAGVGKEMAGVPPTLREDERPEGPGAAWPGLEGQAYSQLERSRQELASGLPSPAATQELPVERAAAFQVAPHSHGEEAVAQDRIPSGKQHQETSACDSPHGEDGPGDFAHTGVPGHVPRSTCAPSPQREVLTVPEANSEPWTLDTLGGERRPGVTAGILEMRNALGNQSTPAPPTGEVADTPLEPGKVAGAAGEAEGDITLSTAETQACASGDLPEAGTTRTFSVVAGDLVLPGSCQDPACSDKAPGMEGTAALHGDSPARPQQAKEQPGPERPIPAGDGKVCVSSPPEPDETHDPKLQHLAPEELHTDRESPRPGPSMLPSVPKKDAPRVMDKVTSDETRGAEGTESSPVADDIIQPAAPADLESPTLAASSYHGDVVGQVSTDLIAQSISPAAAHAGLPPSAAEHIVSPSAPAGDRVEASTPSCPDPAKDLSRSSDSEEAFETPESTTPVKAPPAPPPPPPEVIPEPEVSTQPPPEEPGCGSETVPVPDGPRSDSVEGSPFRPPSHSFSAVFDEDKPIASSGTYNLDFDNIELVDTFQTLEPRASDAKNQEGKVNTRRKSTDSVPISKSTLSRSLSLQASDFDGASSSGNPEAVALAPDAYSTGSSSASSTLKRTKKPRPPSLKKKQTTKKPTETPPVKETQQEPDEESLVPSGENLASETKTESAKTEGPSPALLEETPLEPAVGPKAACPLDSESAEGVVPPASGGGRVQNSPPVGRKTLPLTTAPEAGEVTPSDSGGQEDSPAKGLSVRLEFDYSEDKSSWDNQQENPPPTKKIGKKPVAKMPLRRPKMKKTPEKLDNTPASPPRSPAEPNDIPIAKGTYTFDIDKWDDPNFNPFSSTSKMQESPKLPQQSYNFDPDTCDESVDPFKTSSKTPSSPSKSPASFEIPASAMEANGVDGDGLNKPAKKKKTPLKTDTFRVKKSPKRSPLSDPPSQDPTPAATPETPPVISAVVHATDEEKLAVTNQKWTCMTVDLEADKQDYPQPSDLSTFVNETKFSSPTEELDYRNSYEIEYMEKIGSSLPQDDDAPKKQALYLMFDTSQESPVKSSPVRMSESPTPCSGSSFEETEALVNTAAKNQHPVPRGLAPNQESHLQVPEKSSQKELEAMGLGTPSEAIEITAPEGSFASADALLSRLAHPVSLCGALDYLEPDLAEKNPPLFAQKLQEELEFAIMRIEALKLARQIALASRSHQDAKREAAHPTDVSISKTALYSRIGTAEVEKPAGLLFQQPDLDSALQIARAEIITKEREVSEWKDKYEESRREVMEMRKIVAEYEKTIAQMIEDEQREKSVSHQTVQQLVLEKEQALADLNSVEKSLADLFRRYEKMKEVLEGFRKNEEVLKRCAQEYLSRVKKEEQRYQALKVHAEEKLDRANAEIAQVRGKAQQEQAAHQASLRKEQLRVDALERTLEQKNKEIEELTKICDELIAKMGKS
Chain of UniProt Q8N5G0 (Q8N5G0 whole entry, looked up): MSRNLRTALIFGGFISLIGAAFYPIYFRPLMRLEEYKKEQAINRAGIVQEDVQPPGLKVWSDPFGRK

Target | log2 fold change [1] | log2 fold change (crizotinib) | log2 fold change [2] | log2 fold change [3] | log2 fold change (duvelisib) | log2 fold change (tozasertib) | log2 fold change [4] | log2 fold change (doramapimod) | log2 fold change (ispinesib) | log2 fold change (gandotinib)
SLC35B1 isoform 2 (UniProt P78383) | 0.049 | -0.053 | -0.042 | -0.535 (active) | 0.171 | 0.075 | 0 | -0.061 | -0.043 | 
SLC27A1 (UniProt Q6PCB7) | 0.116 | 0.123 | 0.016 | -0.099 | 0.05 | -0.084 | 0.112 | 0.062 | 0.06 | 
SLC35B4 (UniProt Q969S0) | 0.016 | 0.256 | 0.048 |  |  | 0.063 |  | 0.038 |  | 
TANGO6 (UniProt Q9C0B7) | 0.006 | -0.123 | -0.022 | 0.366 (active) | 0.087 | -0.124 | 0.078 | -0.004 | -0.085 | 
TBC1D15 isoform 3 (UniProt Q8TC07) | -0.012 | -0.275 | -0.032 | 0.036 | -0.031 | 0.061 | 0.064 | 0.017 | -0.154 | -0.191
STIM1 (UniProt Q13586) | 0.015 | -0.07 | 0.087 | -0.028 | 0.014 | -0.018 | 0.057 | 0.011 | -0.233 | -0.008
SYMPK (UniProt Q92797) | -0.031 | -0.189 | 0.046 | -0.026 | 0.077 | 0.054 | 0.235 | -0.09 | -0.023 | -0.155
SP2 (UniProt Q02086) | -0.14 | 0.083 |  |  | -0.08 |  | 0.125 | -0.06 |  | 
TENT5C (UniProt Q5VWP2) | 0.044 | 0.043 |  | 0.011 | 0.111 | -0.05 | 0.174 | 0.061 | 0.055 | 0.142
SYK (UniProt P43405) |  |  | -0.093 | 0.053 | 0.13 | 0.031 | 0.405 | 0.179 | -0.216 | 
SREBF1 isoform 4 (UniProt P36956) |  | 0.106 | 0.084 |  | -0.083 |  | 0.089 | 0.098 |  | 
TBP (UniProt P20226) |  | 0.048 | -0.021 | 0.303 | -0.135 | 0.072 | -0.098 | -0.023 | -0.006 | 
SLC46A1 (UniProt Q96NT5) |  |  |  | -0.047 |  | 0.035 |  |  |  | -0.006
TAOK2 (UniProt Q9UL54) |  | 0.157 | -0.108 |  |  | -0.02 |  | -0.036 | 0.035 | -0.045
TBC1D2 (UniProt Q9BYX2) |  |  | 0.064 |  |  |  |  |  |  | -0.04
SLC9A6 isoform 3 (UniProt Q92581) |  |  |  | -0.018 | -0.001 | -0.126 | -0.137 |  |  | 
TM7SF3 (UniProt Q9NS93) | -0.01 | -0.432 (active) |  | -0.216 | 0.007 | -0.054 | -0.003 | 0.052 | -0.343 (active) | 
SNRK (UniProt Q9NRH2) | 0.008 | -0.026 |  |  | -0.162 |  | -0.067 | 0.001 |  | 
SPIRE1 (UniProt Q08AE8) |  | -0.105 | -0.324 | 0.087 |  | -0.052 |  | 0.096 | -0.073 | 0.344
TEX30 (UniProt Q5JUR7) |  | -0.206 | 0.073 | 0.044 | 0.031 | 0.045 | 0.067 | 0.059 | -0.295 | -0.292
TIMM10B (UniProt Q9Y5J6) | 0.107 |  | 0.129 | 0.031 | 0.308 | -0.114 | -0.161 |  | 0.077 | 0.087
SSB (UniProt E7ERC4) |  |  |  |  | 0.399 |  | 0.337 |  |  | -0.352
SYNE2 isoform 2 (UniProt Q8WXH0) | 0.209 | -0.009 |  | 0.429 | 0.214 | -0.053 | 0.06 | 0.046 | -0.08 | 0.521 (active)

Target | log2 fold change [1] | log2 fold change (crizotinib) | log2 fold change [2] | log2 fold change [3] | log2 fold change (duvelisib) | log2 fold change (tozasertib) | log2 fold change [4] | log2 fold change (doramapimod) | log2 fold change (ispinesib) | log2 fold change (gandotinib)
TM7SF2 (UniProt O76062) | -0.044 |  |  | 0.028 | -0.075 |  | 0.028 |  | -0.451 | 
SPIN4 (UniProt Q56A73) |  | 0.108 |  |  |  |  |  | -0.213 |  | 
TAF6L (UniProt Q9Y6J9) | -0.035 |  |  | 0.058 | 0.246 | 0.115 | -0.121 |  | -0.045 | -0.08
SOX5 (UniProt P35711) | 0.07 | 0.046 |  | 0.041 |  | 0.045 |  | 0.054 | 0.004 | 
TACC2 (UniProt O95359) | -0.045 |  |  | -0.013 | 0.058 | 0.056 | -0.005 |  | 0.145 | -0.154
TDP1 (UniProt Q9NUW8) |  |  |  | 0.145 |  |  |  |  |  | 
SMIM20 isoform 2 (UniProt Q8N5G0) | -0.014 |  | 0.126 | 0.019 | 0.086 | 0.069 | -0.068 |  | 0.089 | 0.068
TMBIM1 (UniProt Q969X1) | -0.03 |  | -0.043 | 0.274 | 0.042 | -0.154 | -0.026 |  | 0.303 | -0.017
TCOF1 isoform 6 (UniProt Q13428) | -0.07 | 0.032 |  | -0.025 |  | -0.008 |  | -0.068 | -0.122 | 
TCOF1 isoform 3 (UniProt Q13428) | -0.103 |  | 0.542 |  |  | 0.073 |  |  | -0.185 | -0.166
SRCAP (UniProt Q6ZRS2) | -0.015 | -0.276 |  | -0.111 | 0.039 | 0.064 | -0.035 | 0.051 | 0 | -0.069
STK17B (UniProt O94768) |  | -0.227 |  |  |  |  |  | -0.085 |  | 
SLC39A11 (UniProt Q8N1S5) | 0.121 | 0.109 |  | -0.066 | -0.085 | 0.116 | -0.126 | 0.009 | 0.085 | 0.271
TK1 (UniProt K7ERV3) | 0 |  | 0.021 | 0.182 | 0.046 | 0.012 | -0.041 |  | 0.005 | -0.029
TC2N (UniProt Q8N9U0) |  |  |  |  | 0.256 | -0.095 | -0.072 |  | -0.071 | 
SSBP4 (UniProt Q9BWG4) | -0.054 | -0.034 |  |  | 0.255 | -0.014 | 0.123 | 0.103 | 0.148 | -0.121
SLC39A1 (UniProt Q9NY26) |  |  |  | 0.023 |  |  |  |  |  | -0.137
SLC8B1 (UniProt Q6J4K2) |  | -0.793 (active) |  | 0.129 | 0.196 |  | -0.073 | 0.046 | -0.477 (active) | -0.053
SMPD4 isoform 2 (UniProt Q9NXE4) |  | -0.21 |  | -0.061 | 0.069 | -0.163 | 0.09 | 0.027 |  | -0.263
THAP9 (UniProt Q9H5L6) |  | -0.004 |  | -0.105 | 0.168 |  | -0.245 | 0.041 | -0.21 | 
SLC35F6 (UniProt Q8N357) | -0.247 |  | 0.021 | 0.076 | -0.049 | 0.034 | -0.219 |  | -0.083 | 
SPAG9 isoform 4 (UniProt O60271) | 0.144 | -0.061 |  | 0.123 |  | 0.142 |  | 0.042 | -0.128 | 
